# NPR1 antag = antagonists of human natriuretic peptide receptor Npr1. P16066. HEK293 hNpr1 GloSensor cGMP, ANP-stimulated luminescence. Potency, µM (doses to about 46.3 µM), without a hit: at the highest dose activity change, negative = inhibition, most hits filed as inhibitors. 76,000 tested, 1.6% active. AID 1347048; calls by dose curve; note: nearly all actives have a fitted effect of over 60% in size
#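 Compound pre-incubated 30 min at room temperature on GloSensor-loaded HEK293 cells stably carrying hNpr1 and the pGS-40F cGMP biosensor. Stimulation uses hNppA at 0.1 nM final; luminescence is taken at baseline and 20 min post-agonist.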
# HEK293 tox = HEK 293 cell cytotoxicity. HEK 293 viability, ATP luminescence (CellTiter-Glo), 48-72 h. Potency, µM (series often up to 115 µM), without a hit: top-dose activity change, negative = cytotoxicity, usual class: inhibitors. 94,000 tested, 6.6% active. AID 1345083; note: nearly all actives have a fitted effect of over 60% in size
#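 HEK 293 seeded at 250 cells/well receive compound via pintool. After 48 or 72 hr at 37 degree Celsius, 5% CO2 and 95% humidity, CellTiter-Glo is dispensed and luminescence read following 10 min at room temperature.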
# NIH3T3 tox = NIH 3T3 cell cytotoxicity. NIH 3T3 viability, CellTiter-Glo ATP luminescence, 48-72 h. Potency, µM (highest dose often 96.7 µM), without a hit: at the top dose activity change, negative = cytotoxicity, most hits filed as inhibitors. 94,000 tested, 4.3% active; note: nearly all actives have a fitted effect of over 55% in size
#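 Cells were seeded at 400 per well, treated with pin-transferred compound, and kept 48 or 72 hr at 37 °C before CellTiter-Glo addition and luminescence imaging of cellular ATP.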
# Luciferase inh = blocks purified firefly luciferase enzyme activity. AID 1347043. 76,000 tested, 2.5% active. purified P. pyralis luciferase, luminescence, biochemical. Potency, µM (highest dose often 115 µM), usual class: inhibitors. P08659; note: nearly all actives have a fitted effect of over 65% in size
# Target sequence (P08659 whole entry, looked up): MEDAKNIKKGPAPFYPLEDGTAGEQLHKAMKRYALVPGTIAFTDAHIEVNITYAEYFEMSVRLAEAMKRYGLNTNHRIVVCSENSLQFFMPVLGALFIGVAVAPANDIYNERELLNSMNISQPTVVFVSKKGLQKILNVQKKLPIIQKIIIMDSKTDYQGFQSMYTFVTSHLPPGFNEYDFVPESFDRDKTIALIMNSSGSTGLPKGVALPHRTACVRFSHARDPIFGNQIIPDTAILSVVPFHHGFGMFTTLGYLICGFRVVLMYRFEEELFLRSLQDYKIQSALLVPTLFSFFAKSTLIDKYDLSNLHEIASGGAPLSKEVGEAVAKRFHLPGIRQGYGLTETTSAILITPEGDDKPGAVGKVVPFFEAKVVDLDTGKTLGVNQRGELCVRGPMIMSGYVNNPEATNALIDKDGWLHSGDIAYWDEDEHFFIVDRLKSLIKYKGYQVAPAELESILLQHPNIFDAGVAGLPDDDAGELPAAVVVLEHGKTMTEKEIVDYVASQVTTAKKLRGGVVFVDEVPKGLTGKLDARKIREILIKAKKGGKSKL
#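 Purified 10nM P. pyralis luciferase with 10uM D-luciferin and 10uM ATP in 50mM Tris acetate pH 7.5, 10mM Mg acetate, 0.01% Tween-20, 0.05% BSA. qHTS titration; luminescence read by CCD imager.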
# * = called active by the depositor; i = inactive; ? = inconclusive; nt = no result shown; [ ] = dose if it differs, or a comment. An excerpt weighted towards active compounds, which were near 11% of everything screened. Unless noted, calls come from the whole dose curve; as a rule, active = well fitted curve in the direction sought with a large enough effect; inconclusive = small, poorly fitted or top-dose-only effect, or another doubt; inactive = no such curve, though single readings can be large; an effect the other way counts as inactive or inconclusive. % is set by controls: 0 for no effect and ±100 for the full control effect; potency is the fitted concentration of half-maximal effect.
SMILES,NPR1 antag,HEK293 tox,NIH3T3 tox,Luciferase inh
COc1ccc(NC(=O)N2[C@H]3CC[C@@H]2c2cnc(-c4ccc(F)cc4)nc2C3)cc1OC,?,?,?,i
COc1cccc([C@H]2CN(C(=O)Cc3cnc[nH]3)[C@@H]3C4CCN(CC4)[C@H]23)c1,4%,-4%,2%,i
CCCCC1CN2CCCC2CN1 (stereo not given),nt,i,i,nt
CCOC(=O)[C@@H]1[C@H]2c3ccccc3N(C)C(=O)[C@H]2N(C(=O)c2cccs2)[C@@H]1c1ccccc1,nt,79µM*,?,nt
CCOC(=O)[C@H]1CN(C(=O)/C=C/c2ccccc2)[C@]2(C)C(=O)Nc3ccccc3[C@H]12,nt,?,-27%[46.1 µM],nt
CCCNC(=O)OC[C@H]1C[C@@H]2CCN1C[C@@H]2c1cc(C(CC)CC)nc(-c2ccncc2)n1,?,?,40µM*,i
Cc1nc(-c2cccs2)cc([C@H]2CN3CC[C@H]2C[C@@H]3CNC(=O)c2ccc3c(c2)OCO3)n1,-7%,?,40µM*,i
CN1CCN(C(=O)Cc2c[nH]c3ncc(-c4ccccc4F)cc23)CC1,3%[70.6 µM],-9%[172 µM],?,?
O=C(NCc1ccccc1)[C@H]1CN2CCC1C[C@@H]2Cn1cc(CC2CCCCC2)nn1 (stereo not given in full),-1%[70.6 µM],4%[172 µM],1%[174 µM],i
CN(C)c1ccc(C(=O)NC[C@H]2C[C@@H]3CCN2C[C@@H]3CN2CCc3ccccc3C2)cc1,-26%[70.6 µM],89µM*,32µM*,i
Cc1nc(-c2ccccc2Br)cc([C@H]2CN3CC[C@H]2C[C@@H]3CNC(=O)c2cccs2)n1,-7%,79µM*,?,i
O=C(O)C1=NOC2CN(Cc3ccncc3)CC12 (stereo not given),nt,5%[230 µM],4%[174 µM],nt
Cc1ccccc1S(=O)(=O)N1[C@H]2CC[C@@H]1c1cnc(-c3ccc(F)cc3)nc1C2,?,28µM*,?,i
O=C(c1onc2ccccc12)N1CCC2(CCCNC2)C1 (stereo not given),4%,3%,-11%,i
COc1ccccc1-c1cc([C@H]2CN3CC[C@H]2C[C@@H]3COC(=O)NC2CCCCC2)nc(C)n1,-2%,11µM*,?,i
CCOC(=O)[C@H]1CN(C(=O)c2ccc3c(c2)OCO3)[C@]2(C)C(=O)N(C)c3ccccc3[C@H]12,nt,?,-19%,nt
CCOC(=O)[C@H]1CN(C(=O)c2ccc(C)cc2)[C@]2(C)C(=O)N(CCOC)c3ccccc3[C@H]12,nt,-12%,?,nt
COc1ccc(-c2cn(C[C@H]3C[C@@H]4CCN3C[C@@H]4C(=O)N(C)C)nn2)cc1,4%[70.6 µM],-5%[172 µM],?,i
Cc1ccc(S(=O)(=O)NC[C@H]2C[C@@H]3CCN2C[C@@H]3CN2CCc3ccccc32)cc1,-9%[70.6 µM],28µM*,45µM*,i
COc1cc2c(cc1CCc1ccccc1)N(C(=O)c1ccnn1C)CC21CCN(C(C)=O)CC1,2%,?,?,i
COCc1cn(C[C@H]2C[C@@H]3CCN2C[C@@H]3C(=O)NCc2ccccc2OC)nn1,4%[70.6 µM],-2%[172 µM],-21%[174 µM],i
c1cc(CN2C[C@H](c3ccc4c(c3)OCO4)[C@@H]3[C@H]2C2CCN3CC2)ccn1,0%,1%,-25%,i
CCNC(=O)NC[C@H]1C[C@@H]2CCN1C[C@@H]2c1cc(-c2ccc(N(C)C)cc2)nc(C)n1,7%[70.6 µM],100µM*,100µM*,i
CC(C)NC(=O)NC[C@H]1C[C@@H]2CCN1C[C@@H]2CN1CCC(Cc2ccccc2)CC1,1%[70.6 µM],50µM*,?,i
O=C(c1ccccc1)N1C[C@@H]2C[C@H](C1)c1c(-c3cncnc3)ccc(=O)n1C2,0%[70.6 µM],2%[172 µM],3%[174 µM],i
SMILES,NPR1 antag,HEK293 tox,NIH3T3 tox,Luciferase inh
COc1cc2c(cc1OCc1ccccc1)NC(=O)C21CCN(Cc2ccccc2)CC1,-25%[70.6 µM],32µM*,32µM*,i
O=C(Cc1ccc(Cl)cc1)N1CCN(C2CCN(Cc3ccccn3)C2=O)CC1 (stereo not given),2%,-13%,-17%,i
CCOC(=O)[C@H]1CN(C(=O)c2ccc(SC)cc2)[C@]2(C)C(=O)N(C)c3ccccc3[C@H]12,nt,?,-27%[46.1 µM],nt
CN1CCN(C(=O)Cc2c[nH]c3ncc(-c4ccsc4)cc23)CC1,7%[70.6 µM],-10%[172 µM],89µM*,?
Cc1nc(-c2ccccc2Br)cc([C@H]2CN3CC[C@H]2C[C@@H]3CNC(=O)c2ccc(C(C)(C)C)cc2)n1,-12%,10µM*,25µM*,i
CN1CCN(C(=O)Cc2c[nH]c3ncc(-c4cccc(O)c4)cc23)CC1,4%[70.6 µM],-7%[172 µM],89µM*,?
COc1cc(NC(=O)OC[C@H]2C[C@@H]3CCN2C[C@@H]3c2cc(-c3ccc(N(C)C)cc3)nc(C)n2)cc(OC)c1,?,5.6µM*,7.9µM*,?
CN1CCN(C(=O)Cc2c[nH]c3ncc(-c4cccc(F)c4)cc23)CC1,3%[70.6 µM],-18%[172 µM],?,i
Cc1ccc([C@H]2CN(C(=O)c3cc(C(C)C)on3)[C@@H]3C4CCN(CC4)[C@H]23)cc1,-1%,?,?,i
O=C(Nc1ccccc1)[C@H]1CN2CC[C@H]1C[C@@H]2Cn1cc(COc2ccccc2)nn1,9%[70.6 µM],4%[172 µM],-5%[174 µM],i
COc1cc2c(cc1Oc1ccccc1)NC(=O)C21CCN(C(=O)Cc2ccccc2)CC1,?,40µM*,?,i
Cc1ccc(-c2ccccc2CN2CCN(C(=O)Cc3ccccn3)CC2)cc1Cl,nt,?,25µM*,nt
COc1ncc(-c2cnc3[nH]cc(CC(=O)N4CCN(C)CC4)c3c2)cn1,-12%[70.6 µM],i,?,i
CN1CCN(C(=O)Cc2c[nH]c3ncc(-c4cccc(Cl)c4)cc23)CC1,-23%[70.6 µM],89µM*,50µM*,i
Cc1nc(-c2ccco2)cc([C@H]2CN3CC[C@H]2C[C@@H]3CNC(=O)C2CCCCC2)n1,?,?,?,i
COc1cc2c(cc1OCC1CC1)NC(=O)C21CCN(c2cc(NC3CC3)ncn2)CC1,-9%[70.6 µM],89µM*,25µM*,i
Cn1nc(-c2ccc3ccccc3c2)cc1[C@H]1CN2CC[C@H]1C[C@@H]2COC(=O)Nc1ccccc1,-8%,20µM*,18µM*,?
O=S(=O)(NC[C@H]1C[C@@H]2CCN1C[C@@H]2CN1CCC(Cc2ccccc2)CC1)c1ccc(Cl)cc1,-3%,7.1µM*,14µM*,i
COc1cc2c(cc1OCc1ccccc1)NC(=O)C21CCN(Cc2cccc(O)c2)CC1,1%,35µM*,22µM*,?
